Records with an inconclusive call do not appear. Where a call stands in place of a potency, no number is given. Unmarked numbers belong to inactive results. The source made the active and inactive calls. Calls follow the shape of the dose curve; as a rule, active = well fitted activation curve with a large enough effect; inconclusive = small, poorly fitted or top-dose-only effect, or another doubt; inactive = no such curve, though single readings can be large or run the other way.
The compounds below were run against Rap guanine nucleotide exchange factor 3 (Homo sapiens) (UniProt O95398) (assay: Counterscreen qHTS for agonist of cAMP-regulated guanine nucleotide exchange factor 3 (EPAC1) (AID 1645889; also: nearly all actives have a fitted effect of over 40% in size)). Details: EPAC1 Rap1B-BODIPY-GDP exchange, fluorescence; series mostly up to 154 µM.
Excerpt: Assay Provider (PI): Xiaodong Cheng Ph.D. The University of Texas Medical Branch, […], TX MLPCN Grant: NS066510 In multi-cellular eukaryotic organisms, the effects of cAMP are transduced by two ubiquitously-expressed intracellular cAMP receptors, the classic protein kinase A/cAMP-dependent protein kinase (PKA/cAPK) and the more recently discovered exchange protein directly activated by cAMP/cAMP-regulated guanine nucleotide exchange factor (EPAC/cAMP-GEF). Both PKA and EPAC are ubiquitously expressed in all tissues, and an increase in intracellular cAMP levels will lead to the activation of both PKA and EPAC. Therefore, careful dissections of the individual role and relative contribution of EPAC and PKA within the overall cAMP signaling in various model systems are critical for further elucidating the mechanism of cAMP signaling. To date no EPAC-specific antagonists and agonist, as well as isoform-specific agonists have been reported, and developing EPAC-specific pharmacological probes to determine the physiological functions that EPAC play in the overall cAMP-mediated signaling remains a major challenge within the research field. Furthermore, identified regulators of EPAC may lead to new mechanism-based therapeutic strategies specifically targeting the EPAC / cAMP-signaling components as EPAC has been implicated to play important roles in major human pathological conditions such as diabetes, heart disease, and cancer. This qHTS will be used to screen the Molecular Libraries Small Molecule Repository (MLSMR) as a concentration-titration series using the NCGC unique quantitative screening (qHTS) platform to find activators for EPAC1. In addition, this assay will also be used as a counterscreen for the EPAC2 qHTS. This fluorescent based assay is developed and validated for EPAC1 that measures exchange using EPAC effector Rap1 complex with BODIPY-GDP, a GDP analog with a tethered fluorophores. Activators are identified by monitoring the change in fluorescence signal as the exchanged free BODIPY-GDP has a reduced fluorescence compared to Rap1-bound BODIPY-GDP. Increase in signal (activation) is the desired outcome for the EPAC1 agonist while no activity in this assay is desired for the EPAC2 agonist counterscreen. Reference: [1] de Rooij, J., Zwartkruis, F. J., Verheijen, M. H., Cool, R. H., Nijman, S. M., Wittinghofer, A., and Bos, J.L. (1998) Nature 396, 474-477. Kawasaki, H., Springett, G. M., Mochizuki, N., Toki, S., Nakaya, M., Matsuda, M., Housman, D. E., and Graybiel, A. M. (1998) Science 282, 2275-2279.
EPAC1 Counterscreen PROTOCOL TABLE SEQUENCE No. (e.g., 1, 2, 3, etc.); […] (e.g., Cells, Incubation, Reagent, etc.); VALUE and DESCRIPTION. 1. Reagent. 3 uL. [1x] 250 nM Rap1B-BODIPY-GDP, and 50 uM GDP. 2a. Compound. 23 nL. Control 6,572 uM cAMP (working concentration). 2b, 2c. Compound. 23 nL. Control activator and inhibitor; 234 - 30,000 uM cAMP and 16.4 - 10,000 uM. 2d. Compound. 46 nL. MLSMR follow-up library; 0.64 - 10,000 uM. 3. Time. 15 sec, 1000rpm. Centrifuge. 4. Time. 5 min. Incubation at room temperature. 5. Detector. Fluorescence. (Read 1), Ex/Em = 480 nm / 540 nm. 6. Time. 30 min. Incubation at room temperature. 7. Detector. Fluorescence. (Read 2), Ex/Em = 480 nm/ 540 nm. 8. Reagent. 1uL. Dispense either [4x] 10 uM cAMP or buffer. 9. Time. 15 sec, 1000 rpm. Centrifuge. 10. Time. 5 min. Incubation at room temperature. 11. Detector. Fluorescence. (Read 3), Ex/Em = 480 nm / 540 nm. 12. Time. 30 min. Incubation at room temperature. 13. Detector. Fluorescence. (Read 4), Ex/Em = 480 nm / 540 nm. NOTES (numbers refer to Sequence numbers above; values are from representative experiments) 1. Medium-binding black solid-bottom Greiner plates (789176-F). Dispense 3 uL of [1x] 250 nM Rap1B-BODIPY-GDP, and 50 uM GDP into columns 1 to 48. 2a. Control compound cAMP (6,572 uM, column 3, rows 1 to 32) single pin-transferred for a [final] of 50 uM. 2b. […]
Potency is read from the fitted curve at half-maximal effect.

| SMILES | Potency | activation |
| --- | --- | --- |
| CCC(=C(c1ccc(OC)cc1)c1ccc(OC)cc1)c1cn(CC(O)CN(CCO)CCO)c2ccccc12 (stereo not given) | inactive | – |
| Cc1ccc(N2CC(c3nc4ccccc4[nH]3)CC2=O)c(C)c1 (stereo not given) | inactive | – |
| C=CCc1ccccc1OCCSc1nc(-c2ccccc2F)nc2cc(=O)[nH]n12 | inactive | – |
| CC(C)(C)n1nc(Cc2cccc3ccccc23)c(C#N)c1N | inactive | – |
| Cc1c2cn[nH]c(=O)c2c(C)n1-c1ccccc1 | inactive | – |
| Cc1nnc(SCC(=O)Nc2sccc2C#N)s1 | 0.0178 µM (active) | – |
| COc1ccc(-n2c(C)cc(/C=C3\SC(=O)NC3=O)c2C)cc1 | inactive | – |
| CC(C)OC(=O)C(C#N)c1nc2ccccc2nc1N1CCCC1 (stereo not given) | – | 3.58% [at 30.8 µM] |
| COc1cc(/C=C2/SC(=S)N(CC(=O)O)C2=O)ccc1OC(=O)c1cccs1 | inactive | – |
| Cc1cccc(C)c1OC(=O)c1ccccc1 | – | 6.89% [at 30.8 µM] |
| CC(=O)Nc1sc(/C(C#N)=C\c2cccc(Cl)c2)nc1-c1ccc(C)cc1 | – | 23.7% [at 30.8 µM] |
| Cc1[nH]n(-c2ncc(-c3ccccc3)s2)c(=O)c1C(c1ccc(Cl)cc1)C(C#N)C#N (stereo not given) | – | 13% [at 30.8 µM] |
| Cc1ccc([N+](=O)[O-])cc1NC(=O)CN(C1CCCCC1)S(=O)(=O)c1ccc(Cl)cc1 | inactive | – |
| COc1cc(/C=C(\C#N)c2nc3ccc(C)cc3[nH]2)ccc1OCc1ccc(C)cc1 | inactive | – |
| CCOC(=O)C1=C(C)NC(SC)=C(C#N)C1CC(C)C (stereo not given) | inactive | – |
| CCOC(=O)c1c(NC(=O)c2ccccc2OCC)sc2c1CCC(CC)C2 (stereo not given) | inactive | – |
| CCCCOc1c(Br)cc(/C=N/O)cc1OCC | – | 5.43% [at 30.8 µM] |
| COc1ccc(S(=O)(=O)Nc2ncccc2C)c2ccccc12 | inactive | – |
| CCN(C(=O)Cn1c(=O)oc2cc(Cl)ccc21)c1cccc(C(F)(F)F)c1 | inactive | – |
| Cc1ccc(C2CC(=O)Oc3cc(C)c(Br)c(C)c32)cc1 (stereo not given) | inactive | – |

| SMILES | Potency | activation |
| --- | --- | --- |
| Cc1ccc(-c2c3c(=O)n(C)c(=O)n(C)c3c3c(C(F)(F)F)nc4ccccc4n23)cc1 | inactive | – |
| CCc1nc2c(OCc3ccc(C(F)(F)F)cc3)cccn2c1N(C)C(=O)CC(C)C | inactive | – |
| N=C1S/C(=C\c2ccco2)C(=O)N1c1ccc2c(c1)OCO2 | inactive | – |
| COc1ccc(/C=N/n2cnc3c([nH]c4ccc(F)cc43)c2=O)cc1CN1CCCC1 | inactive | – |
| CCCCn1c(=O)[nH]c2nc3cc(N)ccc3nc2c1=O | 12.6 µM (active) | – |
| CC(Oc1ccc(Br)cc1)C(=O)NCC(c1cccs1)N1CCOCC1 (stereo not given) | inactive | – |
| Cc1ccc(S(=O)(=O)Nc2ccc3ccccc3c2[N+](=O)[O-])cc1 | inactive | – |
| Nc1ccc(SC(F)(F)F)cc1C(=O)c1ccccc1 | – | 5.87% [at 30.8 µM] |
| Cc1ccccc1OCC(=O)Nc1ccccc1N1CCC(C)CC1 | inactive | – |
| CC(C)Cn1c(N)c(C(=O)COC(=O)c2cc(-c3ccco3)nc3ccccc23)c(=O)n(C)c1=O | inactive | – |
| COC(=O)c1c(SC)nc2ccccc2c1OCc1ccccc1Cl | inactive | – |
| Cc1cccc(NC(=O)c2cc(S(=O)(=O)N(C)c3ccc(F)cc3)ccc2Cl)n1 | inactive | – |
| COc1ccccc1C(=O)C1CCCN(C(=O)c2ccc3c(c2)OCCO3)C1 (stereo not given) | inactive | – |
| CCC(=O)N(CCC(c1ccc(C)cc1)c1ccco1)Cc1ccco1 (stereo not given) | – | 19.5% [at 30.8 µM] |
| Nc1nc(C(c2ccccc2)c2ccccc2)cs1 | inactive | – |
| CCOc1cnc(-c2c(-c3ccccc3Cl)noc2C)o1 | inactive | – |
| CC1=Nc2ccccc2N=C(NC(=O)/C=C/C(=O)O)C1c1ccccc1 (stereo not given) | inactive | – |
| OC(c1cc(F)cc(Cl)c1)c1ncc(-c2cccc(C(F)(F)F)c2)[nH]1 (stereo not given) | – | 19.7% [at 30.8 µM] |
| CCc1ccc(OCC2c3cc(OC)c(OC)cc3CCN2C(C)=O)cc1 (stereo not given) | inactive | – |
| CCOC(=O)C1C(=O)C=C(c2ccc(C)cc2)CC1c1ccccc1 (stereo not given) | – | 8.22% [at 30.8 µM] |

— PubChem BioAssay (NCATS)
